C diff HTS: inhibitors of Clostridium difficile growth. Clostridium difficile clinical isolate growth, OD600, 24 h; active compounds read low. growth activity, negative = inhibition, % at 16 µg/mL (by protocol). actives 0.25% (n = 86,000). AID 1259249;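 active = mean growth activity at or below -80% and every replicate also at or below -80%; inconclusive = mean at or below -80% but some replicate above -80%; inactive = mean growth activity above -80%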
T cruzi growth-1: inhibitors of T. cruzi proliferation | T. cruzi beta-gal in NIH3T3, GalScreen luminescence, 90 h | inhibition, % at 8.34 µM | actives 5.9% (n = 77,000);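 active = mean inhibition above about 93%, with at least 55% of replicates each passing it, limit read from the data, passing the limit was not always enough; inconclusive = only one of those two conditions holds; inactive = neither condition holds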
Pf Dd2 inh: blocks growth of Plasmodium falciparum Dd2 parasites | actives 2.3% (n = 94,000) | P. falciparum Dd2 growth, SYBR Green, 72 h; active compounds read low | AID 1159554 | activity change, % at 10 µM; in the data active = activity change below about -80%; inconclusive = no clear call, values can overlap the other calls
T cruzi growth-2: Trypanosoma cruzi proliferation inhibition. shares compounds with T cruzi growth-1. T. cruzi beta-gal in NIH3T3, GalScreen luminescence, 90 h. actives 72% (n = 5,600). inhibition, % at 8.35 µM;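 active = mean replicate inhibition above about 95% and at least 55% of replicates individually reaching it, limit read from the data; inconclusive = only one of the two criteria is met; inactive = neither criterion is met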
T cruzi growth-3: Trypanosoma cruzi proliferation inhibition; T. cruzi beta-gal in NIH3T3, GalScreen luminescence, 90 h; actives 21% (n = 5,600); shares compounds with T cruzi growth-1; inhibition, % at 2.09 µM;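 active = mean inhibition above about 95%, with at least 55% of replicates also reaching it, limit read from the data; inconclusive = meets just one of the two conditions; inactive = meets neither condition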
NIH3T3 tox: kills mouse NIH/3T3 fibroblasts; actives 14% (n = 5,600); NIH/3T3 viability, CellTiter-Glo ATP luminescence, 90 h; cytotoxicity (signal decrease), % at 8.35 µM; shares compounds with T cruzi growth-1; AID 651742;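 active = mean signal decrease across replicates above about 35% based on untreated-well scatter, with enough replicates individually passing, limit read from the data; inconclusive = no rule stated though some were filed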
3T3 cytotox 2: cytotoxicity in mouse NIH/3T3 fibroblasts; shares compounds with T cruzi growth-1; NIH/3T3 viability, CellTiter-Glo ATP luminescence, 90 h; inhibition, % at 24.9 µM; actives 56% (n = 5,600);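 active = mean loss of cell viability signal at or above a set limit, and enough replicates individually reaching it; inconclusive = meets only the mean limit or only the replicate share; inactive = meets neither condition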
Of the large screens only hits and unclear results are named; the others gave an inactive call (follow-up assays come after a bar, where shown). Shown are actives, neighbours in structure and some others; about 6.8% of the full set was active somewhere.

O=C(CC1CC1)N1CC[C@H]2[C@H](CO)Nc3ccc(-c4ccc(F)cc4)cc3[C@H]21	T cruzi growth-1 107.1 | T cruzi growth-2 107.7 | T cruzi growth-3 102.9 | NIH3T3 tox inactive | 3T3 cytotox 2 inactive
CCC(=O)N1CCCCN2[C@@H](CO)[C@@H](c3ccc(-c4cccnc4)cc3)[C@@H]2C1	T cruzi growth-1 96 | T cruzi growth-2 inactive | T cruzi growth-3 inactive | NIH3T3 tox inactive | 3T3 cytotox 2 inactive
C[C@H]1CN([C@@H](C)CO)C(=O)c2cc(C#CCc3ccccc3)cnc2O[C@@H]1CN(C)Cc1ccccc1	none (no result: T cruzi growth-1)
COc1cccc(C#Cc2ccc3c(c2)O[C@@H](CN(C)S(=O)(=O)c2ccccc2F)[C@@H](C)CN([C@@H](C)CO)S3(=O)=O)c1	T cruzi growth-1 inconclusive | T cruzi growth-2 102 | T cruzi growth-3 inactive | NIH3T3 tox inactive | 3T3 cytotox 2 inactive
Cc1ccc(S(=O)(=O)N(C)C[C@@H]2OCCCC[C@H](C)Oc3ccc(NC(=O)NC4CCCCC4)cc3C(=O)N([C@@H](C)CO)C[C@H]2C)cc1	none
O=C(NCC[C@H]1CC[C@@H](NC(=O)c2cccnc2)[C@@H](CO)O1)Nc1ccc(Cl)cc1	none
Cc1noc(C)c1NC(=O)Nc1ccc2c(c1)C(=O)N(C)[C@@H]1CC[C@@H](CC(=O)N[C@@H]3CCN(Cc4ccccc4)C3)O[C@@H]1CO2	none
O=C(Nc1cccc(F)c1)N1CCCCN2[C@H](C1)[C@@H](c1ccc(-c3ccncc3)cc1)[C@@H]2CO	T cruzi growth-1 110.6 | T cruzi growth-2 110.8 | T cruzi growth-3 inactive | NIH3T3 tox inactive | 3T3 cytotox 2 inactive
C[C@@H]1CN([C@H](C)CO)C(=O)c2cc(NC(=O)NC3CCCCC3)ccc2O[C@@H]1CN(C)S(=O)(=O)c1cn(C)cn1	none
C[C@@H]1CCCCO[C@@H](CN(C)C(=O)c2ccccc2)[C@@H](C)CN([C@H](C)CO)C(=O)c2cc(NC(=O)c3ccccc3)ccc2O1	none
CCCC#Cc1ccc([C@@H]2[C@@H](CO)N3CCCCN(S(=O)(=O)Cc4ccccc4)C[C@H]23)cc1	none
Cc1noc(C)c1S(=O)(=O)Nc1ccc2c(c1)C(=O)N([C@H](C)CO)C[C@H](C)[C@@H](CN(C)Cc1ccc(C(F)(F)F)cc1)OCCCC[C@@H](C)O2	T cruzi growth-1 95.8 (no result: C diff HTS) | T cruzi growth-2 105.5 | T cruzi growth-3 inactive | NIH3T3 tox inactive | 3T3 cytotox 2 inactive
O=C(Nc1ccc(F)cc1)N1CCCCN2[C@H](CO)[C@H](c3ccc(-c4cccc(F)c4)cc3)[C@H]2C1	none
CC(C)NC(=O)Nc1ccc2c(c1)C(=O)N([C@H](C)CO)C[C@@H](C)[C@@H](CN(C)S(=O)(=O)c1ccc(F)cc1)O2	none
COc1ccc(NC(=O)N(C)C[C@@H]2Oc3cc(-c4ccncc4)ccc3S(=O)(=O)N([C@H](C)CO)C[C@H]2C)cc1	none
O=C(C[C@H]1C=C[C@H](NC(=O)C2CCOCC2)[C@@H](CO)O1)Nc1nccs1	none (no result: T cruzi growth-1)
COCCN(C[C@H]1N[C@H](CO)[C@H]1c1ccc(-c2cccc(F)c2)cc1)C(C)=O	none
C[C@H]1CN([C@@H](C)CO)C(=O)c2cc(NS(=O)(=O)c3ccc(Cl)cc3)ccc2O[C@@H]1CN(C)Cc1ccc(Oc2ccccc2)cc1	T cruzi growth-1 inconclusive | T cruzi growth-2 108 | T cruzi growth-3 inactive | NIH3T3 tox inactive | 3T3 cytotox 2 105
CCC(=O)N1[C@H](CO)[C@H](c2ccc(C3=CCCC3)cc2)[C@H]1CNC1CCCC1	none (no result: T cruzi growth-1)
COC(=O)C[C@@H]1CC[C@H]2[C@@H](COc3ccc(NS(=O)(=O)c4ccc(F)cc4)cc3C(=O)N2C)O1	none
COC(=O)[C@H]1[C@H](CO)[C@H]2Cn3c(ccc(-c4ccccc4OC)c3=O)[C@H]2N1CC1CCOCC1	none
C[C@H](CO)N1C[C@H](C)[C@@H](CN(C)Cc2ccc(C(=O)O)cc2)Oc2ccc(NC(=O)Nc3ccc4c(c3)OCO4)cc2C1=O	none
C[C@@H]1CN([C@H](C)CO)C(=O)c2cc(NC(=O)Nc3cccc4ccccc34)ccc2O[C@@H](C)CCCCO[C@H]1CN(C)C(=O)C1CCCCC1	T cruzi growth-1 inconclusive | T cruzi growth-2 104.1 | T cruzi growth-3 105.6 | NIH3T3 tox inactive | 3T3 cytotox 2 inactive
CN(C)CC#Cc1ccc([C@H]2[C@@H](CO)N3CCCCN(C(=O)C4CC4)C[C@@H]23)cc1	none
CC(C)C#Cc1ccc([C@@H]2[C@@H](C#N)N(C(=O)C3CC3)[C@H]2CO)cc1	none
COc1ccc(CN(C)C[C@@H]2OCCCC[C@@H](C)Oc3ccc(NC(=O)Nc4ccc5c(c4)OCO5)cc3C(=O)N([C@@H](C)CO)C[C@@H]2C)cc1	T cruzi growth-1 inconclusive (no result: C diff HTS) | T cruzi growth-2 107.9 | T cruzi growth-3 97.7 | NIH3T3 tox inactive | 3T3 cytotox 2 53.4
O=C(C[C@H]1C[C@@H]2c3cc(NC(=O)Nc4ccc(C(F)(F)F)cc4)ccc3O[C@@H]2[C@H](CO)O1)NCc1ccc2c(c1)OCO2	none
CCCC#Cc1ccc([C@@H]2[C@@H](C#N)N(C(=O)C3CCCCC3)[C@H]2CO)cc1	T cruzi growth-1 96 | T cruzi growth-2 inactive | T cruzi growth-3 106 | NIH3T3 tox inactive | 3T3 cytotox 2 53
COc1ccccc1-c1ccc([C@H]2[C@H](CO)N3CCCCN(C(=O)c4cccnc4)C[C@@H]23)cc1	T cruzi growth-1 97 | T cruzi growth-2 inconclusive | T cruzi growth-3 inactive | NIH3T3 tox inconclusive | 3T3 cytotox 2 39
C[C@@H]1CN([C@@H](C)CO)C(=O)c2cccc(NC(=O)NC3CCCCC3)c2O[C@@H]1CN(C)C(=O)Nc1ccc(C(F)(F)F)cc1	none
N#C[C@@H]1[C@@H](c2ccc(C#CC3CCCC3)cc2)[C@@H](CO)N1C(=O)c1cccc(F)c1	none (no result: T cruzi growth-1)
COc1ccccc1NC(=O)N1C[C@@H]2N[C@H](C1)C2c1ccc(-c2cccc(C#N)c2)cc1 (stereo not given in full)	none (no result: T cruzi growth-1)
CCCC(=O)Nc1ccc2c(c1)C(=O)N(C)[C@@H]1CC[C@@H](CC(=O)NCCOC)O[C@H]1CO2	none
COc1ccccc1C#Cc1ccc2c(c1)O[C@H](CN(C)Cc1ccncc1)[C@H](C)CN([C@H](C)CO)S2(=O)=O	T cruzi growth-1 112.4 | T cruzi growth-2 104.4 | T cruzi growth-3 inactive | NIH3T3 tox inactive | 3T3 cytotox 2 inactive
CC(C)(C)[S@@](=O)N1Cc2cc(C(=O)N3CCCCC3)nc(-c3cccc(-c4ccc(F)cc4)c3)c2[C@H]1CCO	none (no result: C diff HTS)
COc1ccc(NC(=O)N(C)C[C@@H]2Oc3cc(-c4ccc(C)cc4)ccc3S(=O)(=O)N([C@H](C)CO)C[C@@H]2C)cc1	T cruzi growth-1 123, Pf Dd2 inh -90 | T cruzi growth-2 105 | T cruzi growth-3 inactive | NIH3T3 tox 47 | 3T3 cytotox 2 inactive
C[C@H](CO)N1C[C@H](C)[C@H](CN(C)C(=O)Nc2ccc(C(F)(F)F)cc2)OCCCC[C@H](C)Oc2ccc(NC(=O)Nc3cccc4ccccc34)cc2C1=O	none
C[C@@H]1CN([C@H](C)CO)C(=O)c2cc(C#Cc3ccccc3F)cnc2O[C@@H]1CN(C)S(=O)(=O)c1ccccc1	T cruzi growth-1 115.6 | T cruzi growth-2 98.5 | T cruzi growth-3 inactive | NIH3T3 tox inactive | 3T3 cytotox 2 68.4
O=C(c1ccccc1F)N1CC(=O)N2[C@H](CO)[C@@H](c3ccc(-c4ccc(F)cc4)cc3)[C@@H]2C1	none (no result: T cruzi growth-1)

Screening results from PubChem.
